# Measurements from PubChem BioAssay (NCATS).
# Results filed as inconclusive are left out. Where a call stands in place of a potency, no number is given. For some assays here: Measured potencies and affinities stand elsewhere. The source made the active and inactive calls.
# Tests used:
# [1] = Ebola virus entry assay, reporter ratio channel; Channel type: primary
# [2] = Ebola virus entry assay, blue channel (ratio component)
# [3] = qHTS assay for measurement of the activity of small molecule inhibitors on Zika virus induced Caspase-3 activity in human iPSC derived neural progenitor cells (hNPCs) (AID 1224857; active = well fitted curve in the direction sought with a large enough effect; an effect the other way counts as inactive or inconclusive; also: nearly all actives have a fitted effect of over 65% in size); details: hNPCs ZIKV-induced caspase-3/7, Caspase-Glo luminescence, 6 h; series mostly up to 45.7 µM
# Method in brief: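 In medium with heparin 2 ug/ml and cyclopamine 2 uM, hNPCs (350 cells/well) received compound for one hour and then Zika virus at 2 FFU/cell; caspase activity was measured by Caspase-Glo 3/7 luminescence 6 h post-infection.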
# [4] = qHTS assay for measurement of the activity of small molecule inhibitors on Zika virus induced Caspase-3 activity in human astrocytoma cells (AID 1224859; active = well fitted curve in the direction sought with a large enough effect; an effect the other way counts as inactive or inconclusive); details: SNB-19 ZIKV-induced caspase-3/7, luminescence, 6 h; series mostly up to 45.7 µM
# Method in brief: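 A cell-based luminescent caspase-3/7 assay used SNB-19 cells infected with ZIKV (2 FFU/cell) for 6 h following 1 h compound pretreatment.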
# [5] = Ebola virus entry cell assay, ratio channel
# [6] = qHTS assay to identify small molecule inhibitors of chordoma cells - UCH-2 (AID 1259356; active = well fitted curve in the direction sought with a large enough effect; an effect the other way counts as inactive or inconclusive; also: potency is read from the fitted curve at half-maximal effect); details: UCH-2 chordoma viability, CellTiter-Glo ATP luminescence, 48 h; series mostly up to 46.1 µM
# [7] = Immunotoxin (HA22) sensitization/mitigation study. Vehicle arm (PBS) (AID 1159510); details: cancer cells viability with PBS vehicle (HA22 study); series mostly up to 46.1 µM; also: potency is read from the fitted curve at half-maximal effect
smiles,measurement,setting,value
COc1ccccc1N1CCN(CC(O)COc2cc(OC)c(OC)c(OC)c2)CC1 (stereo not given),outcome,[1],inactive
same,outcome,[2],inactive
CN1Cc2cc(C(=O)N3CCC(C4CCNCC4)CC3)ccc2N[C@@H](CC(=O)O)C1=O,outcome,[1],inactive
same,outcome,[2],inactive
CN(C)c1ccc(N=NS(=O)(=O)O)cc1,outcome,[1],inactive
S=c1[nH]c2ccccc2s1,outcome,[1],inactive
same,outcome,[2],inactive
O=C(O)COc1nc(Cl)c(Cl)cc1Cl,outcome,[1],inactive
same,outcome,[2],inactive
C#CC(C)(CC)OC(=O)c1ccccc1C(=O)O (stereo not given),outcome,[1],inactive
same,outcome,[2],inactive
CC(=O)Oc1cccc(C)c1,outcome,[1],inactive
same,outcome,[2],inactive
CC(C)(c1ccc(O)cc1)c1ccc(O)cc1,AC50,[1],44.7 µM (active)
COc1cc(S(N)(=O)=O)cc(C(=O)O)c1OC,outcome,[1],inactive
same,outcome,[2],inactive
CCOc1cc(NC(C)=O)ccc1C(=O)OC,outcome,[1],inactive
Cc1ccc(N)cc1O,AC50,[1],31.6 µM (active)
O=C(O)c1ccccc1O,outcome,[1],inactive
same,outcome,[2],inactive
CS(=O)(=O)Nc1ccc([N+](=O)[O-])cc1Oc1ccccc1,outcome,[1],inactive
same,outcome,[2],inactive
CC(C)(C)NCC(O)c1ccc(O)c(CO)c1 (stereo not given),outcome,[1],inactive
Oc1c(I)cc(I)c2cccnc12,outcome,[1],inactive
same,outcome,[2],inactive
O=C(O)CNC(=O)CNC(=O)CNC(=O)CSC(=O)c1ccccc1,outcome,[1],inactive
same,outcome,[2],inactive
O=C(O)Cc1ccccc1Oc1ccc(Cl)cc1Cl,outcome,[1],inactive
same,outcome,[2],inactive
CC(C)(C)NC[C@H](O)c1ccc(O)cc1Cl,Potency,[3],inactive
O=C(O)c1cc(Oc2ccc(C(F)(F)F)cc2Cl)ccc1[N+](=O)[O-],outcome,[1],inactive
same,outcome,[2],inactive
same,Potency,[4],inactive
O=C(O)CCCOc1ccc(Cl)cc1Cl,outcome,[1],inactive
same,outcome,[2],inactive
same,Potency,[4],inactive
COc1cccc2c1C(=O)c1c(O)c3c(c(O)c1C2=O)C[C@](O)(C(=O)CO)C[C@@H]3O[C@H]1C[C@H](N)[C@@H](O)[C@H](C)O1,AC50,[5],7.08 µM (active)
CCCCCCCCCC(CC)c1ccc(S(=O)(=O)O)cc1 (stereo not given),AC50,[1],31.6 µM (active)
same,Potency,[4],inactive
same,Potency,[6],inactive
CC(C)(C)c1cc(NC(=O)Nc2ccc(-c3cn4c(n3)sc3cc(OCCN5CCOCC5)ccc34)cc2)no1,Potency,[7],0.59 µM (active)
CCCCOCCOc1nc(-c2ccc(C(=O)O)c(F)c2)sc1C,Potency,[7],0.0017 µM [activator] (active)
NC(CO)(CO)CCc1ccc(Sc2cccc(OCc3ccccc3)c2)cc1Cl,Potency,[7],23.5 µM (active)
C[C@]12CC[C@H](O)CC1=CC[C@@H]1[C@H]2CC[C@]2(C)C(c3cccnc3)=CC[C@H]12,Potency,[7],1.87 µM (active)
COc1cc2nccc(Oc3ccc(NC(=O)Nc4cc(C)on4)c(Cl)c3)c2cc1OC,Potency,[7],18.7 µM (active)
Cc1cccc(Nc2nc(N[C@@H]3CCCC[C@H]3N)ncc2C(N)=O)c1,Potency,[7],18.7 µM (active)
CC(=O)[O][Hg][c]1ccccc1,AC50,[1],4.47 µM (active)
same,Potency,[3],inactive
same,Potency,[6],2.59 µM (active)
NC(=O)C1CCCc2c1[nH]c1ccc(Cl)cc21 (stereo not given),Potency,[7],inactive
Cc1ccccc1C(C(=O)NC1CCCC1)N(C(=O)Cn1cnc2ccccc21)c1cccc(F)c1 (stereo not given),Potency,[7],23.5 µM (active)
COc1ccc(C2=N[C@H](c3ccc(Cl)cc3)[C@H](c3ccc(Cl)cc3)N2C(=O)N2CCNC(=O)C2)c(OC(C)C)c1,Potency,[7],2.64 µM (active)
O=[N+]([O-])c1c2ccccc2cc2ccccc12,outcome,[1],inactive
same,outcome,[2],inactive
same,Potency,[4],inactive
S=C(SSC(=S)N1CCCCC1)N1CCCCC1,outcome,[1],inactive
same,outcome,[2],inactive
same,Potency,[4],inactive
CN1CCN(c2cc(C(=O)Nc3ccc4c(c3)-c3c(c(C(N)=O)nn3-c3ccc(F)cc3)CC4)c(Cl)cn2)CC1,Potency,[7],26.4 µM (active)
Cn1c(=O)c(F)c(Nc2ccc(I)cc2F)c2c(=O)n(C[C@@H](O)CO)cnc21,Potency,[7],23.5 µM (active)
CN(C)c1ccc(Nc2nc(N)n(C(=O)c3c(F)cccc3F)n2)cc1,Potency,[7],20.9 µM (active)
Nc1ccc(Cl)cc1,outcome,[1],inactive
same,outcome,[2],inactive
same,Potency,[4],inactive
CNCc1ccc(-c2[nH]c3cc(F)cc4c3c2CCNC4=O)cc1,Potency,[7],20.9 µM (active)
